The structures appear in SMILES notation.

Chain of Neurogenic locus notch homolog protein 2 (Homo sapiens) (Q04721 whole entry, looked up): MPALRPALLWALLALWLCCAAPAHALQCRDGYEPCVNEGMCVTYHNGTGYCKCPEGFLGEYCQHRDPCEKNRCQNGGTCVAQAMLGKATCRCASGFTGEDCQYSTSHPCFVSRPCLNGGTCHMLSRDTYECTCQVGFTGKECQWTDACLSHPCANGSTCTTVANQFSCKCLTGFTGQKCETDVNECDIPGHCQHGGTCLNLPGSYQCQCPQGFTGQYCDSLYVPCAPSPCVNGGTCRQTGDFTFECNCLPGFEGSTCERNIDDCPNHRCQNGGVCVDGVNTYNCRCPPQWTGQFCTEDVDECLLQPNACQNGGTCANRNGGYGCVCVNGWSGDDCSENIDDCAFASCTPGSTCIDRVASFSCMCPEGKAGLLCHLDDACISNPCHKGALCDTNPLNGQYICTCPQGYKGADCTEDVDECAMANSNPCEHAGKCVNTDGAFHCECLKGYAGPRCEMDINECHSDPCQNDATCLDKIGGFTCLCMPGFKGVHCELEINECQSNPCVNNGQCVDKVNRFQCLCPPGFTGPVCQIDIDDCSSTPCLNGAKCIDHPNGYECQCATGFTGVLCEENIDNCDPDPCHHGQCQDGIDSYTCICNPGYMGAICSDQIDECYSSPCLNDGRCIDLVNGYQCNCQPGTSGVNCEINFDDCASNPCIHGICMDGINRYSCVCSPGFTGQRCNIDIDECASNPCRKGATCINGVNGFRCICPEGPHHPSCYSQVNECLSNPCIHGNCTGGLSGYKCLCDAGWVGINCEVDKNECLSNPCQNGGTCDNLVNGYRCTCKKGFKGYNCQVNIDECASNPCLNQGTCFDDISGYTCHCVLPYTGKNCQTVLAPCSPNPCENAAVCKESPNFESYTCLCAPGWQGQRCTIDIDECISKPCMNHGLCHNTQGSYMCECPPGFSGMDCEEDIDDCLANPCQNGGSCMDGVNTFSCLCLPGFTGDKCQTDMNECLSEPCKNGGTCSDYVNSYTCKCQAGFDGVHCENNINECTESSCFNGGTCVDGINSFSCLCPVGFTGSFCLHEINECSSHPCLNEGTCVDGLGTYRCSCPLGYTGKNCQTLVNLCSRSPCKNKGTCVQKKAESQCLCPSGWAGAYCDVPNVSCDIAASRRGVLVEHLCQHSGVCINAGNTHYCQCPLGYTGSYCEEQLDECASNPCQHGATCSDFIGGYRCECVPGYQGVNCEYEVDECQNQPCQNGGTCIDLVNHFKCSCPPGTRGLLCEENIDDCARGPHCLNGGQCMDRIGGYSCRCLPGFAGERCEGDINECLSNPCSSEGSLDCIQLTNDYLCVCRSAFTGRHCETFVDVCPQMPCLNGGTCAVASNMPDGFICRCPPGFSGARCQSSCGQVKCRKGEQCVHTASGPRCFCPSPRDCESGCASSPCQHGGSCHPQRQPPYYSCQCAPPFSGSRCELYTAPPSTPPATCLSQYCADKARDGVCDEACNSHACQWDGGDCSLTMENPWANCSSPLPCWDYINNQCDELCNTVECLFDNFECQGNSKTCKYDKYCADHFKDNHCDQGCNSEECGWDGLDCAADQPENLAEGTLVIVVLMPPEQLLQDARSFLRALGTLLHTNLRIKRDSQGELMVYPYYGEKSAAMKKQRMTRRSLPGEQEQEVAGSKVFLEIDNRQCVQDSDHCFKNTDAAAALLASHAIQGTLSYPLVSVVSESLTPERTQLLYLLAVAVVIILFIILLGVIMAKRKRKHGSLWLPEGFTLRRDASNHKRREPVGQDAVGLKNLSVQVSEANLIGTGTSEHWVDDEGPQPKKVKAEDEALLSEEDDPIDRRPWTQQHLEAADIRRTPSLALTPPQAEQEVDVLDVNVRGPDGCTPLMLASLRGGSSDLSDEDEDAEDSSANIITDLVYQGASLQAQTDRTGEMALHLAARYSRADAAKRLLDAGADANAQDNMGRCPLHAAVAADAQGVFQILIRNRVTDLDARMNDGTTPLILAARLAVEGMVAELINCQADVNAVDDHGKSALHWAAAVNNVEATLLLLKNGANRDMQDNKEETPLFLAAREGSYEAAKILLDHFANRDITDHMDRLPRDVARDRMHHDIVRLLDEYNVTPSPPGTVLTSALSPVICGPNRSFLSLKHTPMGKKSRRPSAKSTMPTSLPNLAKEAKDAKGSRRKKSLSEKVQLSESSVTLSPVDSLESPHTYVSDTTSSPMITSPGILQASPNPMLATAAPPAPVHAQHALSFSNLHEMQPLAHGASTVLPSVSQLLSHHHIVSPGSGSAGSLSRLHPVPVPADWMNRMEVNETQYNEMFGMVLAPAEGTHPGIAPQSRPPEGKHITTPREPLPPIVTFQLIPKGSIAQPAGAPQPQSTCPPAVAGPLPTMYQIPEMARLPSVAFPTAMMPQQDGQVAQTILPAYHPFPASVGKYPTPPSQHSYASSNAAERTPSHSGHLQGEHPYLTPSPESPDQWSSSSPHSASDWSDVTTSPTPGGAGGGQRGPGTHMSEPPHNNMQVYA

The assay addresses Neurogenic locus notch homolog protein 2 (Homo sapiens) (UniProt Q04721). Description: small molecules binding Notch2 protein – biochemical, small-molecule microarray, 635 nm fluorescence, stem cell growth factors, primary screen (AID 1073). Conditions: higher = more signal.
Regarding `Cc1ccc(S[C@]2(C(=O)O)CC(=O)N(Cc3cc(C(F)(F)F)cc(C(F)(F)F)c3)[C@@H]2c2ccc(CO)cc2)cc1`, the composite z-score was -2.43. The value for `CCOC(=O)[C@H]1[C@@H]2C(=O)N3CCC[C@H]3[C@H](O[Si](C(C)C)(C(C)C)C(C)C)[C@H]2C=C2CCN(S(=O)(=O)c3ccc(C)cc3)C[C@H]21` was 0.966; that for `CO[C@H]1O[C@H](CO)[C@@H](OC(=O)Nc2ccccc2-c2ccccc2)[C@H](OC(=O)Nc2ccc3c(c2)OCO3)[C@H]1OC(=O)Nc1ccc2c(c1)OCO2` was 1.47; that for `COc1ccccc1CN1C(=O)c2ccccc2[C@@]2(Cc3ccccc3N(CC(F)(F)F)C2=O)[C@@H]1c1ccc(CO)cc1` was 0.166.

The compound `CN(C)C(=O)[C@@]1(Cc2ccccc2CN=[N+]=[N-])N=C(c2ccc(OCCCO)cc2)O[C@H]1c1ccccc1CN=[N+]=[N-]` gave a composite z-score of 1.52.

Regarding `COc1ccc(CCN2C(=O)[C@@]3(Cc4ccccc42)c2ccccc2C(=O)N(Cc2ccccc2OC)[C@H]3c2ccc(CO)cc2)cc1`, the composite z-score is -0.779. Next, `O=C1C2C=CC(C(O)c3ccc(Br)cc3)N(Nc3ccccc3F)C2C(=O)N1c1ccccc1` (stereo unspecified): 0.776.

`C=CCC(OC(C)=O)[C@@H]1[C@@H](N(Cc2cccc3ccccc23)C(=O)Cc2ccc(OC)cc2)c2cc(OCCCO)ccc2N1C(=O)c1ccc2ccccc2n1` (stereo partly specified) displayed a composite z-score of -0.263.

On to `COC(=O)C(CC#Cc1ccc2c(c1)[C@]1(C(=O)N2)[C@H](c2ccccc2OCCO)N2[C@H](c3ccccc3)[C@H](c3ccccc3)OC(=O)[C@H]2[C@@H]1C(=O)NC[C@H](O)c1ccccc1)C(=O)OC`, for which the composite z-score was found to be 0.982. Next, `COc1ccc([Si](C)(C)[C@H]2[C@H](CCO)O[C@@]3(C(=O)N(Cc4cccc(N5C(=O)COc6ccccc65)c4)c4ccccc43)[C@@H]2C)cc1`: -0.298; `CCCCCCc1nc(C2CC2)cc2c1[Si](C(C)C)(C(C)C)OC2`: -1.13. In turn, `C=CCNC(=O)[C@@H]1[C@H]2C(=O)O[C@H](c3ccccc3)[C@H](c3ccccc3)N2[C@H](c2ccc(O)cc2)[C@@]12C(=O)N(C(=O)OCCOC)c1ccc(C#CC3(O)CCCCCC3)cc12` showed a composite z-score of -2.26.

In turn, `CC(CO)N1C(=O)[C@@H]2[C@H]3C(=O)OCC=C[C@H]3OC23C=CCN(Cc2ccccc2)C(=O)[C@@H]13` (stereo partly specified) showed a composite z-score of -0.374.

`[N-]=[N+]=NCc1ccccc1C[C@@]1(C(=O)NCc2ccccc2)N=C(c2ccc(OCCCO)cc2)O[C@@H]1c1ccccc1N=[N+]=[N-]`: the composite z-score is 1.33.

For the compound `C=CCN1Cc2ccccc2[C@H]2OC(c3ccc(OCCCO)cc3)=N[C@@]2(CC=C)C1=O`, the composite z-score turned out to be 1.12. The value for `Cc1cc(C)cc(N2C(=O)CSC2c2cccc([N+](=O)[O-])c2)c1` (stereo unspecified) was 1.17; that for `CCOc1cc(C(O)C2C=CC3C(=O)N(C)C(=O)C3N2Nc2ccccc2)ccc1O` (stereo unspecified) was 1.46. Next, `[N-]=[N+]=Nc1ccccc1C[C@]1(C(N)=O)N=C(c2ccc(OCCCO)cc2)O[C@H]1c1ccccc1N=[N+]=[N-]`: 1.23; `NC(=O)NCC#Cc1ccc2c(c1)[C@]1(C(=O)N2)[C@H](C(=O)O)[C@H]2C(=O)O[C@H](c3ccccc3)[C@H](c3ccccc3)N2[C@@H]1c1ccc(OCCO)cc1`: 0.247; `CCCCCCc1nc(C2CC2)cc2c1[Si](C(C)C)(C(C)C)O[C@H]2c1ccccc1`: 0.516. The value for `COc1cc2c(cc1OC)CN(C(=O)[C@@H]1[C@H]3C(=O)O[C@H](c4ccccc4)[C@H](c4ccccc4)N3[C@H](c3ccc(OCCO)cc3)[C@@]13C(=O)Nc1ccc(C#CC4(O)CCCCCC4)cc13)CC2` was 1.14; that for `O=C1C[C@@](C(=O)NCCN2CCOCC2)(c2ccc([N+](=O)[O-])cc2)[C@@H](c2ccc(CO)cc2I)N1C1CCCCC1` was 0.64. `COC(=O)[C@@]1(Cc2ccc(F)cc2)[C@H]2c3cc(C(=O)N4CCCC4)n(CCc4ccc(O)c(O)c4)c3C[C@H]2CN1C(=O)c1ccccc1`: the composite z-score stood at 1.38.

`CC(C)N1C(=O)C[C@@](C(=O)NCCCN(C)C)(c2ccc([N+](=O)[O-])cc2)[C@H]1c1ccc(CO)cc1` registered a composite z-score of -0.072. Next, `COC(=O)C1=CC(CCCO)=CC(C2CC2)N(C)C=C1C(=O)OC` (stereo unspecified): 0.448; `COC(=O)c1c(CC[C@@H](CO)NC(=O)N2CCC[C@H]2Cn2cc(Cc3ccccc3)nn2)oc(C(C)=O)c1C(=O)OC`: 0.0554; `O=C(N1CCCCC1)[C@@]1(CCS(=O)(=O)c2ccccc2)COC(c2ccc(OCCCO)cc2)=N1`: 1.03.

`CC1=C[C@@]2(CO)C(=O)[C@]3(CO3)[C@@H]1[C@H]1[C@]2(C)C=C(CO)C(=O)[C@]12CO2` registered a composite z-score of 0.31. `CCCNC(=O)[C@@]1(c2ccc([N+](=O)[O-])cc2)CC(=O)N(C2CCCCC2)[C@@H]1c1ccc(CO)cc1` came in with a composite z-score of 1.03. Next, `NC(=O)NCC#Cc1ccc2c(c1)[C@]1(C(=O)N2)[C@H](C(=O)NC[C@H](O)c2ccccc2)[C@H]2C(=O)O[C@H](c3ccccc3)[C@H](c3ccccc3)N2[C@@H]1c1ccc(OCCO)cc1`: 0.103; `O=C1NC(=O)C2C1C=CC(C(O)CCc1ccccc1)N2Nc1ccc(Cl)cc1Cl` (stereo unspecified): 1.39. Compound `CCCCC=C[C@@H](NC(=O)c1ccc(-c2ccccc2)cc1)c1ccccc1` yielded a composite z-score of 1.44. Next, `COc1ccc([Si](C)(C)[C@@H]2[C@@H](CC(=O)N(CCO)Cc3ccccc3)O[C@]3(C(=O)N(Cc4cccc(N5CCOC5=O)c4)c4ccccc43)[C@H]2C)cc1`: 0.0505. The value for `CC(C)N1CC=CC23O[C@@H]4C=CCOC(=O)[C@@H]4[C@H]2C(=O)N(CCCO)[C@@H]3C1=O` (stereo partly specified) was -0.671; that for `C=CCNC(=O)[C@H]1[C@@H]2C(=O)O[C@@H](c3ccccc3)[C@@H](c3ccccc3)N2[C@@H](c2ccc(O)cc2)[C@]12C(=O)N(C(=O)OCCOC)c1ccccc12` was 1.05; that for `O=C1OCC=C[C@H]2OC34C=CCN(c5ccc(Cl)cc5)C(=O)[C@H]3N(CCO)C(=O)[C@@H]4[C@@H]12` (stereo partly specified) was -1.09.
